Compound activity: PubChem, National Center for Advancing Translational Sciences (NCATS)
DT40 TDP1 CPT = DT40-hTDP1 cell growth loss with CPT. chicken DT40 Tdp1-/-;hTDP1 cells + 20 nM CPT, ATP luminescence, 48 h. Potency, µM (titrated, usually from 46.2 µM), most hits filed as inhibitors. hit rate 12% among 420,000. AID 686979; also: nearly all actives have a fitted effect of over 55% in size
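Chicken DT40 Tdp1-/- cells stably complemented with human TDP1 were seeded at 400 cells/well in medium containing 20 nM camptothecin, exposed to pin-transferred compounds, and grown at 37 °C for at least 48 hr. Viability was read as ATP luminescence.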
IL1B secr inh = inflammasome signaling inhibition, IL-1 beta readout; hit rate 4.7% among 360,000; THP-1 LPS/ATP IL-1B secretion, AlphaLISA, 16 h; hits give low values; activity change, % at 57.5 µM; AID 743279; in the data active = activity change below about -50%; inconclusive = mostly about -30% to -49%
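THP-1 cells pretreated 1 hr with compounds (up to 57.5 uM final), then stimulated with LPS (250 ng/mL final) plus ATP (1.25 mM final); secreted IL-1B measured by AlphaLISA after 16 hr, decreased signal indicating inhibition.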
HepG2 viability = kills HepG2 cells in TGF-b inhibitor counter-screen | HepG2 CAGA-GFP viability, ATP luminescence, 18 h | AID 588856 | hit rate 0.76% among 410,000 | Potency, µM (highest dose often 46.1 µM), most hits filed as cytotoxic
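CellTiter-Glo luminescence gave cytotoxicity after 18 hours at 37 degrees C. The cells were HepG2 CAGA-GFP in 1% FBS DMEM, stimulated with 500 pg/mL TGF-beta after compound addition. %Activity was normalised to no-cell wells (complete cell-killing) and DMSO (no toxicity), and curves were fitted and classified.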
TGFb inhibitor = TGF-b pathway inhibition; HepG2 CAGA-GFP TGF-b/SMAD3 reporter, GFP fluorescence, 18 h; TGF-beta stimulated, 500 pg/mL final; Potency, µM (titrated, usually from 46.1 µM), most hits filed as inhibitors; hit rate 1.2% among 410,000; also: nearly all actives have a fitted effect of over 65% in size
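First, reporter cells (HEPG2 CAGA-GFP) rested 2 h at 37 degrees C. Next, compounds were pinned in and TGF-beta added to 500 pg/mL final. After 18 h, GFP was imaged per cell and summed per well.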
ASM inhibitor = inhibitors of human secretory acid sphingomyelinase; P17405; placental ASM, HMU-PC fluorogenic substrate, 60 min; Potency, µM (doses to about 57.5 µM), actives largely listed as inhibitors; hit rate 0.006% among 340,000; AID 504937
Target sequence (P17405 47-631 limits assumed): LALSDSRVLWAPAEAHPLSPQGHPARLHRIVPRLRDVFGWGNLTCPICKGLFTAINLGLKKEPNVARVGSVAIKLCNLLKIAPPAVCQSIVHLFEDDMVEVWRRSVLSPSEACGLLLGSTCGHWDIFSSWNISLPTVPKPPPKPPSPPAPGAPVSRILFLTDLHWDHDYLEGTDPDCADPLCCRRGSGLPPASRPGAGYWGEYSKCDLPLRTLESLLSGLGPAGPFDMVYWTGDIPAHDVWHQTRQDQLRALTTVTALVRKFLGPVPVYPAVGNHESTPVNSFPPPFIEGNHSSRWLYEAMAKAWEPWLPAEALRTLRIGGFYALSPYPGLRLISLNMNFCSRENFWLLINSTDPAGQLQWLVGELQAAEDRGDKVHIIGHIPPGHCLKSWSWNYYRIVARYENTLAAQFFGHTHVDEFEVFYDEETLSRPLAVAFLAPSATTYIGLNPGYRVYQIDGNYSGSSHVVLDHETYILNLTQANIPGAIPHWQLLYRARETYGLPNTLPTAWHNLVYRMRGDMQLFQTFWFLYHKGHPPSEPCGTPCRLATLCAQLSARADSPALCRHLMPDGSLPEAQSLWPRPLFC
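Fluorogenic HMU-PC substrate (9 uM final) is turned over by placental ASM in 60 min at 37 C after a 10 min compound preincubation. Reaction ended by alkaline stop (pH 10), with fluorescence read at 386/447 nm.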
DT40 TDP1 no CPT = qHTS for Inhibitors of human tyrosyl-DNA phosphodiesterase 1 (TDP1): qHTS in cells in absence of CPT. DT40 Tdp1-/- hTDP1 cells, no CPT, ATP luminescence, 48 h. Potency, µM (top dose mostly 46.2 µM), usual class: inhibitors. hit rate 15% among 420,000. AID 686978, 2013; also: nearly all actives have a fitted effect of over 55% in size
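DT40 Tdp1-/-;hTDP1 cells, no CPT (DMSO vehicle only), 400 cells/well; compounds pin-transferred; ≥48 hr, 37 °C; CellTiter-Glo 30 min RT dark, luminescence read.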
Each line names hits and unclear results; the compound was inactive in the other large screens. Hits are enriched below; roughly 19% of the tested compounds scored in any of these assays. Unless noted, calls follow the shape of the dose curve; as a rule, active = well fitted curve in the direction sought with a large enough effect; inconclusive = small, poorly fitted or top-dose-only effect, or another doubt; inactive = no such curve, though single readings can be large; an effect the other way counts as inactive or inconclusive.

CN1CCN(C(=O)c2ccc3c(c2)N(Cc2ccccc2F)C(=O)c2ccccc2S3=O)CC1 (centres undefined)	DT40 TDP1 CPT inconclusive
O=C(O)C1CCCCC1C(=O)Nc1cccc2ccccc12 (centres undefined)	DT40 TDP1 CPT 16.4µM, DT40 TDP1 no CPT 8.2µM
CCc1ccc(/C=C2\SC(=S)N(CCCC(=O)NCCCN3CCOCC3)C2=O)cc1	DT40 TDP1 CPT 20.6µM, IL1B secr inh -56.7, DT40 TDP1 no CPT inconclusive (no result: ASM inhibitor)
COc1ccccc1CC1(C)C(=O)Nc2ccc(S(=O)(=O)NC3CCCCC3)cc21 (centres undefined)	DT40 TDP1 CPT 20.6µM, DT40 TDP1 no CPT inconclusive (no result: ASM inhibitor)
CC(C)CNC(=O)C(=O)NCC1OCCCN1S(=O)(=O)c1ccc2c(c1)OCCO2 (centres undefined)	none
COc1ccc(NC(=O)CSc2nc3c(oc4ccccc43)c(=O)n2-c2ccccc2)cc1OC	DT40 TDP1 CPT inconclusive, DT40 TDP1 no CPT inconclusive (no result: IL1B secr inh, ASM inhibitor)
Cc1cccc(C)c1NC(=O)C(c1cc2ccccc2o1)N1CCC(c2ccccc2)CC1 (centres undefined)	DT40 TDP1 CPT 16µM, DT40 TDP1 no CPT 15µM (no result: HepG2 viability, TGFb inhibitor, ASM inhibitor)
O=C(C[C@H]1C[C@H](C(=O)N2CCOCC2)[C@@]2(CCC3CCCC3)c3[nH]c4ccc(Cl)cc4c3CCN2C1=O)NCCCn1ccnc1	DT40 TDP1 CPT inconclusive, IL1B secr inh -59, TGFb inhibitor 11µM, DT40 TDP1 no CPT inconclusive
O=C1Nc2ccc(Br)cc2/C1=C/C1CC=CCC1 (centres undefined)	DT40 TDP1 CPT 18µM, IL1B secr inh -99, TGFb inhibitor inconclusive, DT40 TDP1 no CPT inconclusive
Fc1ccccc1COc1ccccc1/C=N/Nc1nc(N2CCCC2)nc(N2CCCC2)n1	DT40 TDP1 CPT inconclusive, DT40 TDP1 no CPT 21µM
O=C(CCN1N=C(c2ccccc2)CCC1=O)NC1CCCCC1	IL1B secr inh -51 (no result: ASM inhibitor)
CCOC(=O)c1cc(-c2ccccc2)sc1NC(=O)COC	none
O=C(CN(Cc1ccccc1)S(=O)(=O)c1ccc2c(c1)OCCO2)N/N=C/c1cccc(Br)c1	DT40 TDP1 CPT inconclusive, TGFb inhibitor inconclusive, DT40 TDP1 no CPT inconclusive
COc1ccc(-c2c(C(=O)c3ccccc3)[nH]c(N)c2C(=O)c2ccc(Br)cc2)cc1OC	DT40 TDP1 CPT inconclusive, DT40 TDP1 no CPT inconclusive (no result: HepG2 viability, TGFb inhibitor, ASM inhibitor)
Cc1cccc(N(C(=O)c2snc(C(N)=O)c2N)C(C)C(=O)NCC2CCCO2)c1 (centres undefined)	IL1B secr inh inconclusive
COc1ccc(CNC(=O)CCc2cn(Cc3cc(C)ccc3C)c3ccccc23)cc1OC	DT40 TDP1 CPT 4.6µM, TGFb inhibitor inconclusive, DT40 TDP1 no CPT 5.8µM (no result: IL1B secr inh, ASM inhibitor)
CCc1ccc(-n2c(=O)c3sc4ccccc4c3n(CC(=O)N(CC)Cc3ccccc3)c2=O)cc1	DT40 TDP1 CPT 18.4µM, DT40 TDP1 no CPT 18.4µM (no result: IL1B secr inh, ASM inhibitor)
CC(C)c1ccc(NC(=O)C2CCN(S(=O)(=O)c3ccc4c(c3)C(C)(C)C(=O)N4C)CC2)cc1	DT40 TDP1 CPT 16.4µM, TGFb inhibitor inconclusive, DT40 TDP1 no CPT inconclusive
CN(CC(=O)N1CCN(c2cccc(Cl)c2)CC1)S(=O)(=O)c1cnc[nH]1	none
O=C1CSC(=S)N1/N=C/c1cccnc1	DT40 TDP1 CPT 15µM, DT40 TDP1 no CPT inconclusive
OCCN(CCO)c1ccc(/C=C/c2ccnc3ccccc23)cc1	DT40 TDP1 CPT 8.9µM, DT40 TDP1 no CPT 14µM (no result: IL1B secr inh, ASM inhibitor)
O=C(Cc1ccccc1)N(Cc1cccnc1)c1nc2ccc(Cl)cc2s1	DT40 TDP1 CPT inconclusive (no result: IL1B secr inh, ASM inhibitor)
CCCCC(=O)N(C)c1c(C)nc2ccc(C(=O)N3CCCCC3)cn12	none (no result: ASM inhibitor)
Cc1c2cnn(CC(=O)NCc3ccc(F)cc3)c(=O)c2c(C)n1Cc1ccccc1F	DT40 TDP1 CPT inconclusive, DT40 TDP1 no CPT 16µM (no result: IL1B secr inh, ASM inhibitor)
COc1ccc(C(C)(C)C)cc1NC(=O)C1CC=CCC1C(=O)O (centres undefined)	DT40 TDP1 CPT inconclusive, DT40 TDP1 no CPT 14.6µM
CC(Oc1ccc(Cl)cc1)C(=O)NNC(=S)NC(=O)c1ccco1 (centres undefined)	DT40 TDP1 CPT inconclusive, DT40 TDP1 no CPT 16.4µM
CCOc1ccccc1CNC(=O)CCc1cn(Cc2ccc(Cl)cc2)c2ccccc12	DT40 TDP1 CPT 18µM, DT40 TDP1 no CPT 16µM (no result: IL1B secr inh, ASM inhibitor)
COc1ccc(OC)c(NC(=S)NN2CCN(C)CC2)c1	none
O=C(CSCC(=O)Nc1ccccc1)N/N=C/c1c(O)ccc2ccccc12	DT40 TDP1 CPT 4.5µM, DT40 TDP1 no CPT 4.5µM
Cn1cc(CNCc2ccc(-n3cccn3)cc2)c(-c2ccccc2F)n1	DT40 TDP1 CPT inconclusive, DT40 TDP1 no CPT 21µM
